Compound activity from PubChem BioAssay.
TROY signal inh – TROY signaling inhibition | Q293 LMP1-TROYcd NF-kB luciferase reporter, 4 h | inhibition, % at 10 µM | 360,000 compounds, 0.98% hits;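 active means compounds whose plate-normalised and pattern-corrected inhibition of the luciferase reporter signal at the single screening dose is 50% or more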
CF NFkB inh – cystic fibrosis NF-kB activation inhibition; KKLEB NF-kB-GFP reporter, PAF-induced, GFP fluorescence overnight; inhibition, % at 5 µM; 360,000 compounds, 0.86% hits; AID 588850;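 active means at least 50% inhibition at 5 µM, scaled per plate between neutral and stimulator controls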;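 further: PAF is a Pseudomonas aeruginosa culture filtrate used as stimulus; plate controls were PAF-stimulated DMSO wells for no effect and unstimulated DMSO wells for full effect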
HIF-2a inh – inhibitors of HIF-2a; AID 624352; 786-0 RCC cells HIF-2a reporter, luciferase luminescence, overnight; 360,000 compounds, 0.72% hits; inhibition, % at 18.8 µM;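 active means inhibition of the luminescence signal of 40% or more relative to plate controls, in a single-dose primary screen at 18.75 µM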
Peg3 prom inh – Peg3 promoter activity inhibition; HeLa PEG-Prom luciferase reporter, luminescence, overnight; inhibition, % at 20 µM; 360,000 compounds, 1.7% hits; AID 588405;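 active means inhibition of at least 50% at 20 µM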
TWEAK Fn14 block – blocks TWEAK-Fn14 interaction in a reporter cell assay. TWEAK-stimulated Fn14 reporter cells, luciferase luminescence, 8 h. inhibition, % at 10 µM. 360,000 compounds, 2% hits. AID 1159606; in the data active means inhibition above about 50%
KKLEB cytotox – counter-screen for CF NF-kB inhibitors: cytotoxicity; KKLEB CF airway cells viability, ATPlite luminescence, overnight; stronger effect = lower value; cells stimulated with P. aeruginosa culture filtrate; activity change (cytotoxicity), % at 5 µM; 360,000 compounds, 0.36% hits;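 active means corrected activity change at or below -50% at 5 µM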
An asterisk follows results filed as active; . = no result shown. Most compounds without a hit are left out; they make up all but 4% or so of the library.

SMILES | TROY signal inh | CF NFkB inh | HIF-2a inh | Peg3 prom inh | TWEAK Fn14 block | KKLEB cytotox
c1ccc(CNc2c(-c3cccc(SC4CCCCC4)c3)nc3ccccn23)cc1 | -11.7 | 16.8 | -179.6 | 85.8* | 16.1 | -16.7
COc1ccc(-c2cc(C3CCNCC3)[nH]n2)cc1 | 5.3 | 3.2 | 2.2 | 4.7 | 7.1 | 5.8
CC(SC(C)C(=O)NN=Cc1cccc(Cl)c1)C(=O)NN=Cc1cccc(Cl)c1 (configuration not stated) | 13.5 | -7.3 | 5.7 | 98.9* | -4.9 | 11.1
COc1ccc(-c2nc3ccc(C)cn3c2NCc2ccccc2)cc1SC1CCCCC1 | 1.8 | 21.2 | -28.5 | 32.8 | 43.3 | -13.5
CCCSc1nc(C)c2cc(C)cc(C)c2n1 | -7.5 | -1.5 | 8.6 | -9.3 | 12.7 | -0.2
NC(Cc1ccc(C(F)(F)F)cc1)c1csc(Nc2ccc(C(=O)NCc3ccco3)cn2)n1 (configuration not stated) | -4.1 | 1.0 | -10.1 | 86.2* | -13.3 | -2.8
CCOC(=O)CN(C(=O)CSc1nnc(-c2ccncc2)n1CCCOC)c1ccccc1 | 57.6* | 0.9 | 1.1 | 3.2 | -10.0 | -7.3
CC(=O)O[C@]1(C(C)=O)CC[C@H]2[C@@H]3C=C(C)C4=CC(=O)CC[C@@H]4[C@H]3CC[C@@]21C | -2.1 | 5.5 | 10.6 | 14.0 | -10.9 | -10.3
O=C(/C=C/[C@H]1O[C@@H](n2ccc(=O)[nH]c2=O)[C@H](O)[C@@H]1O)NCc1cccnc1 | -4.6 | -4.2 | -3.3 | 6.7 | 16.1 | 17.0
CC(=O)N1c2ccc(S(=O)(=O)NCCC(=O)Nc3cccc(Cl)c3)cc2CC1C (configuration not stated) | -9.7 | 6.1 | 18.5 | 18.1 | 5.1 | 5.3
NC(=S)n1[nH]c(-c2ccc([N+](=O)[O-])cc2)c(N=Nc2ccc(Cl)cc2)c1=O | 53.0* | -17.8 | -43.7 | 21.5 | 54.5* | -23.8
COc1ccccc1CNC(=O)CN1C(=O)NC2(CCC(C)CC2)C1=O (configuration not stated) | 4.6 | -9.2 | 4.9 | -3.2 | -6.2 | -1.2
CCCc1cc(=O)[nH]c(Nc2ccc3c(c2)OCCO3)n1 | 41.2 | 0.6 | -14.3 | -11.7 | 58.0* | 8.0
CN(C)c1ccc(N=Nc2cccc3ccoc23)cc1 | -39.4 | -37.6 | -260.7 | -317.8 | -1.6 | -2.7
CC(C)c1ccc(NC(=O)C(c2ccc3c(c2)OCO3)N2CCCCC2)cc1 (configuration not stated) | -21.7 | 4.9 | -47.6 | 5.2 | 6.6 | 0.6
O=C1C2C3C=CC(C4CC34)C2C(=O)N1/N=C/c1ccc([N+](=O)[O-])o1 (configuration not stated) | 20.2 | 3.8 | -6.2 | 22.6 | 89.6* | -1.8
CC(=O)N(C)/C=C1\Sc2ccccc2C1=O | 29.4 | 7.8 | -10.3 | -0.5 | -16.3 | -10.0
Cc1ccc(S(=O)(=O)N(CCCO)CC(O)CON=C2c3ccccc3-c3ccccc32)cc1 (configuration not stated) | 33.3 | 16.7 | -14.8 | 51.8* | 56.5* | -9.4
Cc1c(-c2cccc(Cl)c2)nc2ccccc2c1C(=O)OCC(=O)Nc1ccc2c(c1)OCO2 | 26.7 | -25.9 | -30.2 | 49.0 | 52.4* | 4.7
COc1ccc(Br)cc1C1NC(=O)NC(C)=C1C(=O)N(C)C (configuration not stated) | 0.2 | 0.6 | 9.9 | 0.1 | 7.8 | -53.3*
CC1Cc2cc(S(=O)(=O)N3CCN(c4ccccc4)CC3)ccc2N1C(=O)C1CC1 (configuration not stated) | -22.9 | -2.7 | 10.3 | -2.2 | -3.3 | 13.0
Cc1ccc(C(=O)NCCn2cc(SCC(=O)Nc3cc(C)on3)c3ccccc32)cc1 | 73.0* | 18.4 | -12.0 | -1.8 | 83.8* | 7.9
O=C(/C=C/c1ccc([N+](=O)[O-])cc1)Nc1cccc(C(=O)Nc2ccccc2C(=O)O)c1 | 8.7 | 14.9 | 13.7 | 15.5 | 70.5* | -4.8
O=C(Nc1ccc(-c2cn3ccsc3n2)cc1)C1COc2ccccc2O1 (configuration not stated) | 57.5* | -12.4 | -148.1 | -56.3 | 45.4 | 6.3
COc1cc(OC)c2c(-c3ccccc3)cc(=O)oc2c1C(CCN1CCCCC1)c1ccc2c(c1)OCO2 (configuration not stated) | 2.9 | 22.4 | 0.9 | 101.9* | -5.9 | -32.1
SMILES | TROY signal inh | CF NFkB inh | HIF-2a inh | Peg3 prom inh | TWEAK Fn14 block | KKLEB cytotox
Cc1nc(SCC(=O)Nc2nccs2)c(C#N)c(C)c1C | 72.7* | -11.9 | 16.2 | 4.9 | 75.6* | -32.1
CC(c1ccccc1)c1nnc(NC(=O)c2ccc3c(c2)OCO3)s1 (configuration not stated) | -33.0 | 3.4 | -88.0 | -34.8 | 2.8 | -5.1
Cc1ccc(NS(=O)(=O)c2ccc(Cl)c(NC(=S)NC(=O)C3CCCCC3)c2)cc1Cl | 36.5 | 33.5 | 12.5 | 44.9 | 65.2* | -10.4
Cc1cc(C(N)=O)c2ccccc2n1 | -22.9 | 8.5 | 12.2 | 13.4 | -0.2 | 10.5
COc1cccc(CNc2nc(NCC3CC3)nc3ccsc23)c1 | 22.9 | -14.1 | 15.3 | 15.8 | -21.1 | -26.8
COC(=O)c1ccc2nc(-c3ccco3)c(Cc3cccc(Cl)c3)n2c1 | -8.4 | . | -13.0 | . | 23.4 | .
CN(C)/C=N/C(=S)Nc1ccc(F)cc1 | . | -3.4 | -57.6 | -48.1 | 88.1* | -2.5
COc1ccc(OCc2cc(C(=O)NC3CCOC(C)(C)C3)no2)c2ccccc12 (configuration not stated) | -46.2 | -13.5 | -183.0 | -321.4 | 61.3* | 6.9
C/C(=N\NC(=O)c1ccccc1O)c1cccs1 | -19.8 | 9.5 | 7.4 | 33.1 | 73.3* | -3.7
CC(C)(C)NCCC(O)c1cc(C(F)(F)F)nc2c(C(F)(F)F)cccc12 (configuration not stated) | -4.0 | 15.8 | -14.1 | 41.9 | -7.2 | -18.0
COCCN(C(=O)CSc1cc(C)c2ccccc2n1)c1c(N)n(CC(C)C)c(=O)[nH]c1=O | -8.6 | -4.9 | 16.3 | -4.5 | -11.2 | 14.1
CN1CCN(c2ncnc3c2ncn3[C@H]2CN(Cc3ccc(-c4ccccc4)cc3)C[C@@H](CO)O2)CC1 | 15.4 | 9.0 | -0.6 | 27.7 | 8.4 | -8.2
O=C(CSc1nc(C2CC2)nc2ccccc12)N1CCc2ccccc21 | 26.9 | 16.6 | 19.0 | 13.3 | -17.6 | -13.3
COc1ccc(N=Nc2cc(OC)c(N)cc2OC)cc1 | -10.0 | -14.2 | -136.2 | -106.4 | -29.6 | 7.3
c1cc(SC2CCCCC2)cc(-c2nc3cnccn3c2NC2CCCCC2)c1 | -1.8 | 72.8* | 37.4 | 95.3* | 20.3 | -54.6*
CNc1cccc(-c2ccc(N3CCN(C)CC3)nc2)n1 | -47.3 | -35.6 | -210.1 | -332.2 | -7.4 | 16.0
Cc1ccc(C(=O)COC(=O)c2ccc3c(c2)C(=O)N(c2cccc4ncccc24)C3=O)cc1 | 10.2 | 12.3 | 16.3 | 101.5* | -12.5 | -11.8
COc1ccc(CCN(C(=O)c2ccc(F)cc2)C2=CC3CCC(C2)N3C)cc1OC (configuration not stated) | -4.7 | -6.0 | 12.5 | -0.9 | 68.4* | -3.5
O=[N+]([O-])c1ccc(Sc2nccn2Cc2ccccc2)c([N+](=O)[O-])c1 | 23.8 | 47.6 | -3.9 | 34.8 | 69.5* | -29.8
Cc1cc(C)c(C(=O)C(C)OC(=O)c2ccccn2)cc1C (configuration not stated) | 25.2 | 7.3 | 11.7 | -5.3 | 6.7 | 1.1
CCN(CC)S(=O)(=O)c1ccc(Cl)c(NC(=O)COC(=O)c2ccc(O)cc2)c1 | 41.1 | 10.2 | 14.2 | 21.6 | 14.8 | 3.0
Cc1ccc(-n2sc3cc(F)ccc3c2=O)c(C)c1 | -8.0 | 27.3 | -31.8 | 28.1 | -3.1 | 5.6
CN(C)c1nc(N/N=C\c2ccc(Cl)c([N+](=O)[O-])c2)nc(Nc2ccc(F)cc2)n1 | 36.6 | -9.7 | -36.7 | 64.7* | 43.1 | 5.1
